Calls of active or inactive are those of the source.
What was measured:
[1] = biological target: Albumin (Bos taurus) (UniProt P02769); assay: compounds binding labelled BSA control protein – biochemical, small-molecule microarray, Alexa647 label, 635/667 nm fluorescence, artefact control for SMM control protein annotation, profiling panel (AID 1118); settings: BSA-A647 binding, fluorescence 635 nm, higher = more signal;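 note: score merges 667 nm emission intensity and signal-to-noise per printed compound spot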
Chain of Albumin (Bos taurus) (P02769 whole entry, looked up): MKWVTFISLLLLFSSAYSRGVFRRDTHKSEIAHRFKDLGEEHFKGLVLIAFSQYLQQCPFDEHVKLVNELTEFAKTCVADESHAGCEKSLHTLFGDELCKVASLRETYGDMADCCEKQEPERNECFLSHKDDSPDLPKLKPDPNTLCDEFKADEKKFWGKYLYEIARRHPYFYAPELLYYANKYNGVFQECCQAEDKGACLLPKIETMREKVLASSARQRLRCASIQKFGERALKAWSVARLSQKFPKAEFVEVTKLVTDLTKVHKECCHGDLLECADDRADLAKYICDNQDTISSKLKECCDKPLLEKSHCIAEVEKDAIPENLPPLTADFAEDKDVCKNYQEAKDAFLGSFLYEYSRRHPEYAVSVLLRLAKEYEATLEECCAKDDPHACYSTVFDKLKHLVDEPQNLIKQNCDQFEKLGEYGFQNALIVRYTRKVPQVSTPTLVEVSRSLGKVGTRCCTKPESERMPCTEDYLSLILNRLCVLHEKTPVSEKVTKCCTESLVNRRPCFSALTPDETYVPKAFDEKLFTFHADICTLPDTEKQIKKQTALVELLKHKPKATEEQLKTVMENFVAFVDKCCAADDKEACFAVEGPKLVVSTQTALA

[2] = probe aXIP binding to arrayed compounds – biochemical, NeuroSMM set, 635/667 nm fluorescence, primary screen (AID 1119); settings: small-molecule microarray, higher = more signal, called active from +8 up or from −8 down;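 note: probe is the protein aXip251-270 applied at 1 µg/mL to compound-printed slides; binding of probe to printed compounds measured as 667 nm fluorescence plus signal to noise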
[3] = probe aNOTCH3 binding on compound microarray – biochemical, small-molecule microarray, 635/667 nm fluorescence, primary screen (AID 1120); settings: higher = more signal;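 note: probe is a biotin-tagged antibody raised against NOTCH3 rather than NOTCH3 protein; score merges spot fluorescence near 667 nm with spot signal to noise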
[4] = probe aNOTCH2 binding on compound microarray – biochemical, small-molecule microarray, 635/667 nm fluorescence, primary screen (AID 1121); settings: higher = more signal;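 note: score merges feature fluorescence read at 667 nm with its signal to noise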
[5] = biological target: Carbonic anhydrase 2 (Homo sapiens) (UniProt P00918); assay: compounds binding carbonic anhydrase 2 – biochemical, small-molecule microarray, Alexa647-labelled CAII, profiling panel (AID 1122); settings: CAII-A647 binding fluorescence, higher = more signal
[6] = COS7 lysate on small-molecule microarray, probe aHis, 635 nm (AID 1123); settings: COS7 cell lysate, fluorescence, higher = more signal;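 note: z-score combines 667nm fluorescence intensity with signal-to-noise per printed compound spot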
[7] = probe aLAP1 signal on lysate-treated microarray – cell lysate, small-molecule microarray, COS7 lysate, primary screen (AID 1124); settings: probe aLAP1, fluorescence, higher = more signal;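 note: lysate comes from COS7 cells expressing LAP1 and is applied at 0.3 µg/mL; score merges spot fluorescence near 667 nm with signal-to-noise over triplicate slides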
[8] = system: Sam68 (KHDRBS1); assay: compounds binding KHDRBS1 protein – biochemical, small-molecule microarray, 635 nm fluorescence, primary screen (AID 1125); settings: higher = more signal;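 note: score merges 667 nm channel intensity with signal to noise over triplicate slides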
[9] = system: Chordin-like protein 2 (CHRDL2); assay: compounds binding chordin-like 2 – biochemical, small-molecule microarray, 635 nm fluorescence, primary screen (AID 1126); settings: fluorescence 635 nm, higher = more signal;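 note: printed compound slides probed with Chrdl2 protein at 4 µg/mL for 1 h at 4 C; score merges 667 nm emission intensity with signal to noise over three replicate slides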
[10] = biological target: Concanavalin-A (Canavalia ensiformis) (UniProt P02866); assay: compounds binding concanavalin A lectin – biochemical, small-molecule microarray, Alexa647 label, 635 nm, artefact control for SMM control protein annotation, primary screen (AID 1127); settings: ConA-A647 binding fluorescence, higher = more signal;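 note: z combines 667 nm emission intensity with signal-to-noise across three replicate slides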
Chain of Concanavalin-A (Canavalia ensiformis) (P02866 whole entry, looked up): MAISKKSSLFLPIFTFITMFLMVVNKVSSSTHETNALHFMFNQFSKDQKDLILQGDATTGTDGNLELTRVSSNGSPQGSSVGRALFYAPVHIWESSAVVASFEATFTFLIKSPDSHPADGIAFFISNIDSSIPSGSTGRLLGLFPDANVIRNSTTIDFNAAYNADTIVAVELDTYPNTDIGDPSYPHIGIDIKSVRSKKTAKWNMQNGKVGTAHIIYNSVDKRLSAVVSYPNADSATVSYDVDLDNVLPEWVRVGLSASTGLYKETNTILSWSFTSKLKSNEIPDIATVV

[11] = compounds binding Alexa647 anti-His antibody – biochemical, small-molecule microarray, 635 nm fluorescence, artefact control for SMM control protein annotation, primary screen (AID 1128); settings: higher = more signal;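 note: score merges feature fluorescence with signal-to-noise for each printed compound spot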
[12] = system: Human papillomavirus type 1a E7 protein (residues 1-88); assay: HPV1a E7 small-molecule binders, primary screen, biochemical, small-molecule microarray, residues 1-88, 635 nm (AID 1129); settings: small-molecule microarray binding, fluorescence 635 nm; higher = more signal
[13] = biological target: Focal adhesion kinase 1 (Homo sapiens) (UniProt Q05397); assay: PTK2 protein binding on printed compound slides – biochemical, small-molecule microarray, 635/667 nm fluorescence, BSA, DTT, primary screen (AID 1130); settings: 635 nm fluorescence, higher = more signal;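 note: composite of spot emission at 667 nm and signal to noise over triplicate slides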
Chain of Focal adhesion kinase 1 (Homo sapiens) (Q05397 whole entry, looked up): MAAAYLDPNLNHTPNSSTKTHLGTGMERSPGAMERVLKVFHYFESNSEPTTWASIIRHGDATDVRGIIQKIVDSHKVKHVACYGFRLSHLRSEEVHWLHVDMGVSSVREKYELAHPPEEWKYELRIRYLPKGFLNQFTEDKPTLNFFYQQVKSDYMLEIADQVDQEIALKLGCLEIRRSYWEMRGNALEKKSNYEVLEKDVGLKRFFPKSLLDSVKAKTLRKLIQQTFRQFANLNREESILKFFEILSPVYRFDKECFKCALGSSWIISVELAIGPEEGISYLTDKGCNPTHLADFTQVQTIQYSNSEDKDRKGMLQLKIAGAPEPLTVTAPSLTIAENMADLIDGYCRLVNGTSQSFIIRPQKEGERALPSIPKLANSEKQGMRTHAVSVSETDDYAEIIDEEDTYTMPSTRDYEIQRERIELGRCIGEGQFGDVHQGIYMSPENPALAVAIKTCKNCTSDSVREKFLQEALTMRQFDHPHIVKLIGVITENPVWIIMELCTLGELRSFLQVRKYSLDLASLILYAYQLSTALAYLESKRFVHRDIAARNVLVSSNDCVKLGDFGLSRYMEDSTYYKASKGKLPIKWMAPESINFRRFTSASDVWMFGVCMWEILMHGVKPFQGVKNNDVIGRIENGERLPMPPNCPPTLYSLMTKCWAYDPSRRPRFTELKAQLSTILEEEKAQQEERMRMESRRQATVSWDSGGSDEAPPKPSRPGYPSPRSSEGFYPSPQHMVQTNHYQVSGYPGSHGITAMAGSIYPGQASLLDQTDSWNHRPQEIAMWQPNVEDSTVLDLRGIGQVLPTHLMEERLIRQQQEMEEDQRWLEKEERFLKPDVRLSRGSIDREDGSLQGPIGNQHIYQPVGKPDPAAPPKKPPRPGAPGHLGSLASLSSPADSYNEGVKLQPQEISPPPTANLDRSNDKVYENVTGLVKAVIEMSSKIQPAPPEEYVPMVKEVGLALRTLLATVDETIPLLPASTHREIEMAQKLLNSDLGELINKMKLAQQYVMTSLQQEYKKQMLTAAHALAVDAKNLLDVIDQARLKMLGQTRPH

[14] = system: Fibrinogen (Alexa647-labelled); assay: Alexa647-fibrinogen binding to printed small molecules – biochemical, small-molecule microarray, 635/667 nm fluorescence, artefact control for SMM control-protein annotation, profiling panel (AID 1131); settings: fibrinogen-A647 binding fluorescence, higher = more signal;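 note: z-score merges 667 nm fluorescence with per-spot signal-to-noise over triplicate slides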
[15] = biological target: Follistatin (Homo sapiens) (UniProt P19883); assay: FST protein binding to printed compounds – biochemical, small-molecule microarray, 635/667 nm fluorescence, primary screen (AID 1132); settings: 635 nm fluorescence, higher = more signal
Chain of Follistatin (Homo sapiens) (P19883 whole entry, looked up): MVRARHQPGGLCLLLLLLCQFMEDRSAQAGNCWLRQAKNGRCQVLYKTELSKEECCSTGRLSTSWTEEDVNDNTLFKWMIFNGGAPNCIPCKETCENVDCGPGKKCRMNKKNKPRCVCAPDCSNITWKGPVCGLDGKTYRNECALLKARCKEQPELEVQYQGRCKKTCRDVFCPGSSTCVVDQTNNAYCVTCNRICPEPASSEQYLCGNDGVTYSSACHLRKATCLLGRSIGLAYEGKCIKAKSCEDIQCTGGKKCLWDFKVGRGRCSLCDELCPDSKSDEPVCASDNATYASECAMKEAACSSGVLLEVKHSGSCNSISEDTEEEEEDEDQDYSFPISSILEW

[16] = biological target: Fibroblast growth factor 2 (Homo sapiens) (UniProt P09038); assay: basic fibroblast growth factor binding to printed compounds – biochemical, small-molecule microarray, 635/667 nm fluorescence, primary screen (AID 1133); settings: FGF2, fluorescence 635/667, higher = more signal
Chain of Fibroblast growth factor 2 (Homo sapiens) (P09038 whole entry, looked up): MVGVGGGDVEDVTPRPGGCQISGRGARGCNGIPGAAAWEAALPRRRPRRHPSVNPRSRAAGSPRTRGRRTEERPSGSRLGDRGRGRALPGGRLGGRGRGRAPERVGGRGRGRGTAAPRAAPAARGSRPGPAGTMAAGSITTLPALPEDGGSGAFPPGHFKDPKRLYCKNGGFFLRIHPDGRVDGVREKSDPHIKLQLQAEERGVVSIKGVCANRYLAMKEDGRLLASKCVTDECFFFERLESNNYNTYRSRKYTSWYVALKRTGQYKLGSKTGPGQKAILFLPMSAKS

[17] = JC-1 mitochondrial potential readout, lung cancer cells – cell-based, A549, JC-1 fluorescence, basal, 24 h, 100 nL, profiling panel (AID 1138); settings: higher = more signal;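 note: A549 lung adenocarcinoma cells under basal conditions with no added stimulus; test concentration not given here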
[18] = system: Lefty1; assay: Lefty1 protein binding to printed compounds – biochemical, small-molecule microarray, 635/667 nm fluorescence, primary screen (AID 1139); settings: fluorescence 635/667, higher = more signal
[19] = system: wheat germ agglutinin (Triticum aestivum), Alexa647-labelled; assay: Alexa647-WGA lectin binding to printed small molecules – biochemical, small-molecule microarray, 635/667 nm fluorescence, artefact control for SMM control-protein annotation, profiling panel (AID 1140); settings: WGA-A647 binding, 635 nm fluorescence, higher = more signal;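 note: score merges 667 nm feature emission with signal to noise over triplicate slides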
[20] = biological target: Luciferin 4-monooxygenase (Photinus pyralis) (UniProt P08659); assay: inhibition of purified Photinus pyralis luciferase – biochemical, luminescence, purified enzyme, 2006 set, primary screen (AID 1141); settings: purified firefly luciferase, SteadyGlo luminescence, 30 min; higher = more signal, called active from +8 up or from −8 down;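 note: cell-free assay with purified firefly luciferase at 100 ng per well in PBS; test concentration not given here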
Chain of Luciferin 4-monooxygenase (Photinus pyralis) (P08659 whole entry, looked up): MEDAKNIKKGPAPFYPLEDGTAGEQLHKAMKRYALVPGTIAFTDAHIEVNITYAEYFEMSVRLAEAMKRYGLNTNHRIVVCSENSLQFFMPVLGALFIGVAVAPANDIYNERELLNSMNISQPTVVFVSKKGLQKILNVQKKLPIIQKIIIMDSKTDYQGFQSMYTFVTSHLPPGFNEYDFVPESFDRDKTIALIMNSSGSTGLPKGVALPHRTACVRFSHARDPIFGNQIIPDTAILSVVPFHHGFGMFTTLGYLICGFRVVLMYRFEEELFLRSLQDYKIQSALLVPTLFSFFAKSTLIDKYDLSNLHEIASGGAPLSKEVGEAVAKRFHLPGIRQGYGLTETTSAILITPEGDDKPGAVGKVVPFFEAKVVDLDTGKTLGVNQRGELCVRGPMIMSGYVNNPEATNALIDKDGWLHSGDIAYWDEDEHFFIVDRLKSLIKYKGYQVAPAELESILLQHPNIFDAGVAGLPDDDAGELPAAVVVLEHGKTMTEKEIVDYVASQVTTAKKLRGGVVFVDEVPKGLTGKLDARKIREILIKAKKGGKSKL

Structure (SMILES) | composite z-score [1] | composite Z-score [2] | composite z-score [3] | composite z-score [4] | composite z-score [5] | composite z-score [6] | composite z-score [7] | composite z-score [8] | composite z-score [9] | composite z-score [10] | composite z-score [11] | composite z-score [12] | composite z-score [13] | composite z-score [14] | composite z-score [15] | composite z-score [16] | z-score [17] | composite z-score [18] | composite z-score [19] | z-score [20]
C=COC[C@@H]1CN2[C@@H](CC[C@@H](C)[C@@H]2c2ccc(Br)cc2)C(=O)O1 | 0.0494 | 0.686 (inactive) | -0.161 | -0.14 | 0.0173 | 0.043 | 0.008 | -0.0284 | 0.407 | -0.563 | -0.559 | 0.151 | 0.18 | 0.212 | 0.0793 | -0.285 | -1.25 | 0.0005 | -0.0681 | 0.49 (inactive)
COC(=O)CC=C[C@@H](C)[C@@H](C=NO[C@@H]1O[C@H](COC(C)=O)[C@@H](OC(C)=O)[C@H](OC(C)=O)[C@H]1OC(C)=O)OC | 0.216 | -0.421 (inactive) | 0.0303 | -0.0294 | -0.605 | -0.152 | 0.124 | 0.702 | -0.0703 | -1.33 | 0.662 | 0.036 | 0.107 | -0.0528 | -0.186 | -0.347 | -0.361 | -0.268 | -0.421 | 0.86 (inactive)
C[C@@H](c1ccccc1)N1C(=O)[C@H]2[C@H]3[C@H](O)[C@H](O)CC(=NO[C@@H]4O[C@H](CO)[C@@H](O)[C@H](O)[C@H]4O)[C@H]3CC[C@H]2C1=O | 0.0673 | -0.154 (inactive) | 0.0259 | 0.012 | -0.0193 | 0.0007 | 0.554 | 0.648 | 0.373 | 0.44 | 0.746 | 0.76 | -0.0492 | 0.318 | 0.656 | 0.444 | 0.296 | 0.554 | 0.0795 | 0.491 (inactive)
CO[C@H]1COC(=O)CC=C[C@H](C)COC(=O)[C@@H](C)NC(=O)CC=C[C@@H]1C | -0.854 | 0.842 (inactive) | -0.179 | -0.14 | -0.532 | -1.13 | 0.487 | 0.339 | 1.56 | -0.582 | 2.07 | -0.696 | -0.775 | -1.32 | 1.29 | 0.654 | -1.61 | 1.72 | -0.52 | 0.917 (inactive)
C=CC[C@@H]1C=C[C@H](ON=C[C@@H](C)[C@H](OCc2ccccc2)C(C)C)[C@@H](CO)O1 | 0.744 | -0.315 (inactive) | -0.276 | -0.221 | -0.115 | 0.502 | 0.103 | 0.0186 | 0.157 | -0.817 | -0.304 | -0.324 | -0.472 | -1.67 | -0.386 | -0.178 | -0.922 | 0.521 | -0.0625 | 0.888 (inactive)
COc1ccc(O[C@H]2C=C[C@@H](c3ccccc3)O[C@@H]2COC(=O)CCC(C)=NO[C@@H]2O[C@H](COC(C)=O)[C@@H](OC(C)=O)[C@H](OC(C)=O)[C@H]2OC(C)=O)cc1 | 0.303 | -0.211 (inactive) | 0.0322 | -0.211 | -0.0481 | 0.752 | 0.0839 | 1.32 | 0.786 | 0.544 | 0.487 | 0.795 | -0.234 | 0.708 | 0.293 | 0.641 | -0.388 | 0.742 | 0.262 | 1.16 (inactive)
CC(C)CON=C1C[C@@H](O)[C@@H](O)[C@@H]2[C@@H]3C(=O)N(Cc4ccc5c(c4)OCO5)C(=O)[C@@H]3CC[C@H]12 | 0.768 | -0.275 (inactive) | -0.0288 | -0.115 | 0.625 | 0.676 | -0.358 | 1.34 | 0.0987 | 0.957 | 0.193 | 0.689 | 0.0874 | 0.237 | 0.707 | 0.914 | -0.72 | 0.831 | -0.0178 | 1.26 (inactive)
Cc1ccc(S(=O)(=O)N[C@@H]2COC(=O)[C@@H](C)COC(=O)CC=C[C@H]2C)cc1 | -0.0824 | -0.145 (inactive) | 0.135 | -0.162 | -0.006 | -0.0704 | -0.0424 | -0.181 | 0.379 | 0.457 | 0.204 | 0.389 | -0.033 | 0.466 | 0.516 | 0.636 | 0.493 | 0.383 | -0.0537 | -0.836 (inactive)
COC(=O)CC=C[C@@H](C)[C@@H](C=NO[C@H](C)c1cn([C@@H]2COC[C@H]2O)nn1)NS(=O)(=O)c1ccc(C)cc1 | -0.129 | 0.355 (inactive) | 0.0316 | -0.0108 | -0.156 | 0.0779 | 0.219 | 0.277 | 0.877 | -0.653 | 1.41 | -0.0194 | -0.217 | 0.533 | 1.08 | 0.845 | 0.109 | 1.26 | 0.521 | 0.316 (inactive)
CCOC(=O)[C@H](Cc1ccccc1)NC(=O)CCC1CC(OC(=O)NCCc2ccc(F)cc2)CC2(CCCC(COC(=O)NCCc3ccc(Cl)cc3)O2)O1 (stereo not given in full) | 0.755 | 0.118 (inactive) | 0.0179 | -0.101 | 0.283 | 1.12 | 0.416 | 1.23 | 0.38 | 1.03 | 1.03 | 1.09 | 0.671 | 0.832 | 0.326 | 0.996 | 0.699 | 0.583 | 0.105 | 0.361 (inactive)
CCOC(=O)[C@H](CC(C)C)NC(=O)CCC1CC(OC(=O)NCCc2ccc(F)cc2)CC2(CCCC(COC(=O)NCCc3ccccc3OC)O2)O1 (stereo not given in full) | 0.788 | 0.0516 (inactive) | -0.0647 | -0.0781 | 0.56 | 0.907 | 0.419 | 1.29 | 0.337 | 1.09 | 1.35 | 0.903 | 0.0376 | 0.956 | 0.236 | 0.399 | 0.848 | 0.522 | 0.0393 | 0.109 (inactive)
O=C1C[C@@H](O)[C@@H](O)[C@@H]2[C@@H]3C(=O)N(C[C@@H]4CCCO4)C(=O)[C@@H]3CC[C@H]12 | 0.225 | -0.472 (inactive) | 0.0197 | -0.203 | 0.0413 | 0.157 | -0.117 | 0.354 | 0.72 | 0.186 | 0.284 | 0.569 | -0.266 | 0.684 | 0.236 | 0.538 | 0.991 | 0.548 | 0.085 | -0.635 (inactive)
